This passage reports growth results from PubChem BioAssay (NCI).

Each structure is given as a SMILES string. Values joined by “and” are separate entries in the source; they are usually repeats but may differ in a detail not shown here. Identical values can stand only once. This is part of a sample that, as a whole, favours compounds with a hit. Of some 83,000 tested, about 20% had one in any assay.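 The endpoint reported here, percent growth, reads 100 for growth as untreated, 0 for no net growth and -100 for all cells dead.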 Unmarked numbers belong to inactive results. Active and inactive are the calls of the source. The calls were made as follows: active = growth percent below 10; inactive = the rest.

Holding throughout (test): NCI-60 one-dose screen, 48 h (100 = growth as untreated, 0 = no growth, -100 = all killed)
The subject of assay [1] is SK-MEL-2 melanoma. Conditions: 10 µM.
Assay [2] relates to EKVX NSCLC. The note with it: 10 µM.
Assay [3] has as its system SN12C renal. The note with it: 10 µM.
Assay [4] deals with UO-31 renal. The note with it: 10 µM.
Assay [5] deals with TK-10 renal.
Assay [6] has as its system ACHN renal. The note with it: 10 µM.
The test system of assay [7] is CAKI-1 renal. Conditions: 10 µM.
The subject of assay [8] is A498 renal. The note with it: 10 µM.
The subject of assay [9] is CCRF-CEM leukemia. The note with it: 10 µM.
Assay [10] concerns MOLT-4 leukemia. The note with it: 10 µM.

For the molecule `COC(=O)c1ccccc1Br`, the growth in assay [1] is 114%; in [2], 81.4%; in assay [3] it was 92.4%; in [4], 96.4%; in assay [5] (10 µM unless noted) it was 103%; in assay [6], 105%. The growth in assay [7] was 102%; in assay [8] it was 104%; in [9] it was 109%; in [10] it was 94.6%.
Regarding `COc1cc(/C=C(\C#N)C(=O)c2ccccc2)ccc1OCc1ccccc1`, the growth was 127% in assay [1]; 107% in assay [2]; 102% in assay [3]; 79.7% in [4]; 109% in assay [5] (10 µM unless noted); 102% in [6]. For the same molecule, the growth in assay [7] is 96.5%; in [8], 87.9%; in assay [9], -32.5% (active); in assay [10] it was 106%.
Regarding `Cc1cc(=O)[nH]c(NN=C2CCCC2)n1`, the growth in assay [1] was 107%; in assay [2], 107%; in assay [3], 104%; in assay [4], 91.2%; in assay [5] (10 µM unless noted) it was 122%; in assay [6] it was 108%. Moreover, the growth in assay [7] is 100%; in assay [8], 129%; in assay [9], 102%; in assay [10], 101%.
For the molecule `CCOC(=O)/C(C#N)=C/c1cccc(C)c1`, the growth in assay [1] is 106%; in assay [2], 98.9%; in assay [3], 103%; in assay [4], 88.9%; in assay [5] (10 µM unless noted) it was 98%; in assay [6] it was 98.9%. Besides, the growth was 69.5% in assay [7] and 101% in [8].
In the case of `CC1CC(O)CC(C)(C)C1` (stereo not drawn), the growth in assay [1] is 105%; in assay [2], 98.8%; in assay [3] it was 104%; in assay [4], 85.6%; in [5] (10 µM unless noted), 102%; in assay [6] it was 107%. Also, the growth is 98.9% in assay [7], 98.7% in assay [8], 96.4% in [9] and 100% in [10].
`CCOc1ccc(I)cc1`: the growth in [1] was 130%; in [2], 105%; in [3] it was 97.1%; in assay [4] it was 89%; in assay [5] (10 µM unless noted), 112%; in [6], 110%. In addition, the growth is 113% in [7], 101% in [8], 121% in assay [9] and 115% in [10].
Turning to `Cc1c(O)cccc1O`, the growth in assay [1] is 93.5%; in assay [2] it was 106%; in assay [3], 88%; in [4] it was 111%; in assay [5] (10 µM unless noted) it was 104%; in [6] it was 107%. Further, the growth is 61% in assay [7], 125% in assay [8], 100% in assay [9] and 90% in assay [10].
As for `CCn1c(=O)n(C)c2c(=O)n(C)c(=O)n(C)c21`, the growth is 104% in [1]; 103% in assay [2]; 105% in [3]; 87.4% in [4]; 102% in [5] (10 µM unless noted); 105% in assay [6]. Further, the growth in assay [7] was 98.3%; in assay [8], 91.7%; in assay [9], 98.2%; in [10] it was 101%.
For the molecule `CC(=O)OCC1=CC2OC(=O)C3=COC(OC4OC(CO)C(O)C(O)C4O)C1C32` (stereo not drawn), the growth is 138% in assay [1]; 101% in assay [2]; 101% in assay [3]; 96.7% in assay [4]; 113% in [5] (10 µM); 81% and 93.8% in assay [5] (100 µM). Also, the growth in assay [6] was 111%; in assay [7], 101%; in assay [9] it was 104%; in assay [10] it was 141%.
On to `CCOC(=O)c1[nH]c(C)c(C(C)=O)c1C`, for which the growth in assay [1] was 122%; in assay [2] it was 100%; in assay [3] it was 90.8%; in assay [4] it was 79.3%; in [5] (10 µM unless noted), 98.4%; in [6], 97%. In addition, the growth was 87.3% in [7], 91% in [8], 91.6% in assay [9] and 59.1% in assay [10].
As to `C=C1CC/C=C(\C)C(=O)C[C@@H]2[C@@H]1CC2(C)C`, the growth in [1] was 102%; in assay [2] it was 104%; in assay [3], 114%; in [4], 88.3%; in [5] (10 µM) it was 123%; in assay [5] (100 µM) it was -73.6% (active). Also, the growth is 102% in assay [6], 85% in [8], 69.3% in assay [9] and 93.5% in [10].
For `Cc1cc(/C=C/c2ccc3cc(N(C)C)ccc3[n+]2C)c(C)n1-c1ccccc1`, the growth in assay [1] was -51.6% (active); in assay [2], 0.119% (active); in [3] it was -25.7% (active); in [4], 1.75% (active); in assay [5] (10 µM unless noted), -5.02% (active); in assay [6], -83.5% (active). Besides, the growth in assay [7] was -31% (active); in assay [8] it was -25% (active); in assay [9] it was 0.765% (active); in [10] it was 0.162% (active).
In the case of `COS(=O)(=O)c1ccc(Br)cc1`, the growth is 95% in assay [1]; 106% in [2]; 93.9% in assay [3]; 86.2% in [4]; 97.5% in assay [5] (10 µM unless noted); 103% in [6]. In addition, the growth in [7] was 115%; in assay [8] it was 113%; in assay [9], 127%; in [10] it was 129%.
`Nc1nc(OCc2ccccc2)c2[nH]cnc2n1`: the growth in assay [1] is 107%; in assay [2], 95%; in [3], 105%; in assay [4], 96.9%; in assay [5] (10 µM unless noted) it was 82.1%; in [6], 73.5%. The growth was 74% in assay [7], 86.1% in [8], 143% in assay [9] and 73% in [10].
Consider `Cc1cccc(CO)c1`, for which the growth in [1] is 110%; in [2], 113%; in assay [3] it was 106%; in assay [4], 92.9%; in assay [5] (10 µM unless noted) it was 108%; in assay [6], 111%. Besides, the growth in [7] was 100%; in assay [8], 108%; in assay [9], 110%; in assay [10], 106%.
